The panel holds about 83,000 compounds, 20% with a hit somewhere; the sample as a whole holds those more often.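 Cell lines were cultured in 96-well plates, exposed to a single compound concentration, and assessed for percent growth 48 hours later.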 Values without a mark were called inactive. Activity calls are given as the source filed them. How the source made its calls: active means growth percent below 10; inactive means the rest.
Tested on: MDA-MB-468 breast
Test: NCI-60 one-dose screen, 48 h (100 = growth as untreated, 0 = no growth, -100 = all killed)
Details: 10 µM unless noted

| SMILES | growth |
| --- | --- |
| COc1ccc(S(=O)(=O)NCCNc2nccc(-c3c(-c4cccc([N+](=O)[O-])c4)nc4sccn34)n2)cc1 | 69.7% |
| Cc1cn(C(C=O)OC(C=O)CO)c(=O)[nH]c1=O (centres undefined) | 113% |
| O=C(/C=C/c1ccccc1Cl)c1cccc(OCCCCOc2cccc(C(=O)/C=C/c3ccccc3Cl)c2)c1 | 110% |
| C=C1C(=O)O[C@H]2[C@H]1CC/C(CNC(=O)/C=C/c1ccccc1)=C\CC[C@@]1(C)O[C@@H]21 | -30.2% (active) |
| O=C(O)c1ccccc1Nc1cccc(S(F)(F)(F)(F)F)c1 | 111% |
| COc1ccc(-c2cc(=O)oc3c4c(ccc23)OCN(Cc2ccc(F)cc2)C4)cc1 | 16.1% |
| CCN(CC)CCOC(=O)Nc1c(C(C)C)cccc1C(C)C | 97.3% |
| COc1ccc2oc(=O)cc(C(c3ccc[nH]3)c3ccc[nH]3)c2c1 | 5.5% (active) |
| Cc1ccc(C)c2c1SC1=NNC(Oc3ccc(Cl)cc3)=C(C#N)C(=N)N12 | 118% |
| O=C(/C=C/c1ccccc1)N(C1CCCCC1)C1CCCCC1 | 72.4% |
| c1ccc2cc(C[n+]3ccn(CCCCCCCn4cc[n+](Cc5ccc6ccccc6c5)c4)c3)ccc2c1 | -2.76% (active) |
| Clc1cccc(Cc2cn3cc(-c4ccccc4)nc3s2)c1 | 44.3% |
| O=C(/C=C/c1ccc(Cl)cc1)c1ccc(NC(=O)N2CCN(c3cc4c(cc3F)c(=O)c(C(=O)O)cn4C3CC3)CC2)cc1 | 96.6% |
| O=S(=O)(/N=c1/n(-c2ccccc2)nc2n1CCN2C1=NCCN1)c1ccc(-c2ccccc2)cc1 | 94.3% |
| C=C(C)[C@@H]1CC[C@]2(C(=O)N3CCN(C)CC3)CC[C@]3(C)[C@H](CC[C@@H]4[C@@]5(C)CCC(=O)C(C)(C)[C@@H]5CC[C@]43C)[C@@H]12 | 77.3% |
| NC(=S)N/N=C\c1nccc2c(C(F)(F)F)cccc12 | -64.8% (active) |
| CN1CCC[C@]2(C)[C@H]3CC[C@@H]4[C@@H]5[C@H]6OC[C@@]5(CCC6(C)C)CC[C@@]4(C)[C@]3(C)CC[C@H]2C1(C)C | 82% |

| SMILES | growth |
| --- | --- |
| CNC(=O)c1cc(-c2ccc(NC(=O)Nc3ccc(N4CCN(C)CC4)c(C(F)(F)F)c3)cc2)nc2cccnc12 | -73.8% (active) |
| O=C1CSC(=S)N1/N=C/c1ccc(Cl)s1 | 105% |
| O=C1/C(=C/c2ccccc2[N+](=O)[O-])COc2ccc(O)cc21 | -9.15% (active) |
| Cc1csc(Nc2cccc(Nc3nc(C)cs3)c2)n1 | 47.6% |
| CCCCCN(CCCCC)CCCCCCCCN1CCCc2ccccc21 | 99.9% |
| CC(c1cc(Cl)ccc1O)c1cc(Cl)ccc1O | 6.87% (active) |
| CN(C)CC1C(=O)O[C@H]2[C@H]1CC/C(COC(=O)NCc1ccc(Cn3c(=O)sn(CCCI)c3=O)cc1)=C\CC[C@@]1(C)O[C@@H]21 (some centres undefined) | -73.3% (active) |
| Cc1ccc2c3c(c(=O)[nH]c2c1)C1(C(C#N)=C(N)O3)c2cc(Br)ccc2-c2ccc(Br)cc21 | 6.75% (active) |
| S=c1sc2ccccc2n1CN1CCCCC1 | 108% |
| C=CCn1c(SCC(=O)Nc2ccc(C(=O)/C=C/c3ccc(Cl)cc3)cc2)nnc1-c1cc(-c2ccc(S(N)(=O)=O)cc2)nc2ccccc12 | 90.2% |
| CCCCNC1=C(OCC)C(=O)c2ccccc2C1=O | 56.3% |
| COc1ccc2c(c1)c(-c1nc(-c3c[nH]c4c(Cl)nccc34)cs1)cn2C | -23% (active) |
| O=C([C@@H](COCc1ccccc1)N1C(=O)[C@@H](N2C(=O)OC[C@@H]2c2ccccc2)[C@H]1/C=C/c1ccccc1)N1CCC(CCN2CCCCC2)CC1 | 64.8% |
| Cc1nc2sc(C(=O)Nc3ccccc3)c(N)c2cc1C(=O)/C=C/c1ccccc1 | 2.08% (active) |
| N#Cc1nc(-c2ccccc2)oc1S(=O)(=O)N1CCN(c2ccccc2)CC1 | 98.3% |
| CCCn1cnc2c(c1=N)C(c1ccc(F)cc1)c1sc3c(CC)cccc3c1O2 (centres undefined) | -47.9% (active) |
| NN=C(c1ccc(Cl)cc1)c1ccc(Cl)cc1 | 111% |
